High-throughput results from PubChem BioAssay.
Only some compounds are listed: those with a hit (about 4.5% of all), similar ones and a draw of the others.
CSC inhib: cancer stem cell inhibition. cancer stem cell-like cells viability, luminescence. inhibition, % at 7.5 µM. 300,000 tested, 1.1% active; in the data active means inhibition above about 75%; tested in HMLE shEcad cells
Jurkat NFkB inh: lowers PMA/ionomycin-induced NF-kB signal in Jurkat cells; PMA/ionomycin-induced NF-kB luciferase reporter, luminescence; 330,000 tested, 0.53% active; inhibition, % at 4 µM; AID 435003; in the data active means inhibition above about 50%
Beta apoptosis: beta cell apoptosis inhibition | INS-1E cytokine-induced death, ATP luminescence, 48 h; percent of positive-control rescue, neutral wells zero | protection from apoptosis, % (test concentration not listed) | 300,000 tested, 0.8% active;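 active means Every replicate reaches about 75%, or at least half do and their mean reaches it too, limit read from the data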;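 further: 0% = cytokine-treated negative control wells and 100% = positive control rescue; higher means more ATP so stronger rescue from cytokine killing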
Mdm2 MdmX PPI: disrupts the human Mdm2-MdmX interaction. O15151+Q00987. SaOS-2 split-luciferase Mdm2/MdmX complementation, luminescence. inhibition, % at 8 µM. 330,000 tested, 3% active. AID 485346;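 active means inhibition of at least 50% at 8 µM in the primary screen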
Gli-Sufu antag: blocks Gli-Sufu signaling in a luciferase reporter. Sufu-KO-LIGHT fibroblasts, Gli luciferase reporter luminescence. inhibition, % at 5 µM. 340,000 tested, 0.74% active. AID 588413;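 active means inhibition above about 55%, limit read from the data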;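 further: 0% = DMSO-treated cells and 100% = wells with medium but no cells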
697 NFkB inh: inhibitors of the PMA/ionomycin-induced NF-kB reporter in 697 B cells; 697 B-cell NF-kB luciferase reporter, 16 h; inhibition, % at 4 µM; 330,000 tested, 0.33% active; in the data active means inhibition above about 35%
* marks the source's active call; other numbers are inactive results; / = no result shown.

SMILES	CSC inhib	Jurkat NFkB inh	Beta apoptosis	Mdm2 MdmX PPI	Gli-Sufu antag	697 NFkB inh
Cc1cccc(NC(=O)CCC(=O)N/N=C/c2ccc(O)cc2O)c1	79*	12	0	-14	-14	8
O=c1oc(-c2cccnc2)nc2ccccc12	14	-1	2	-4	5	-10
CCCCCCCCCCC[C@@H](C[C@@H]1OC(=O)[C@H]1CCCCCC)OC(=O)[C@H](CC(C)C)NC=O	102*	3	4	30	-6	-59
CCOC(=O)C(=O)NNc1ccc(F)cc1	101*	2	4	-15	4	15
N#C/C(=C\c1ccccc1[N+](=O)[O-])C(=O)NC1CCCCC1	-8	22	-8	3	-6	-12
CN1CCN(c2ccc(NC(=O)c3ccc(Oc4ccccc4)cc3)cc2)CC1	45	-15	3	17	1	-2
COC(=O)c1ccc(NC(=O)CCC(=O)c2ccc(F)cc2)cc1	-6	-11	4	-10	-2	5
COc1ccc(C=NNc2nc3ccccc3s2)cc1	/	/	/	/	-101	/
CC(=O)Nc1ccc(-c2cc(-c3ccc(NC(C)=O)cc3)nc(-c3ccc(NC(C)=O)cc3)n2)cc1	5	-16	-3	-5	-12	-22
COc1ccc(CCNC(=O)Cn2nnc(-c3ccc(N4CCOCC4)cc3)n2)cc1OC	-1	-37	0	28	-16	-12
CCOc1ccc(S(=O)(=O)N(C(=O)c2ccco2)c2cc3sc(=O)oc3c3ccccc23)cc1	64	-9	99*	44	10	-61
Cn1c(=O)oc2cc(S(=O)(=O)Nc3ccccc3)ccc21	-2	8	0	29	-3	2
O=C1ON=C(c2ccc(Cl)cc2)/C1=C/c1ccc(O)cc1	79*	-7	-36	17	-4	18
CC(C)(C)OC(=O)N1CCC(NC(=O)c2ncn(Cc3ccccc3)c2C(=O)NC2CCN(C(=O)OC(C)(C)C)CC2)CC1	1	2	7	28	-2	-14
O=C1NC[C@@H](c2ccccc2)OC(=O)[C@@H](Cc2ccc(F)cc2)CC/C=C/C[C@@H]1CC(=O)N(CCO)Cc1ccccc1	3	9	-3	21	6	12
Cc1ccc(NC(=O)c2c(-c3c(F)cccc3Cl)noc2C)cc1F	5	-15	96*	16	6	9
c1csc(-c2csc3ncnc(NCCCN4CCOCC4)c23)c1	0	15	76*	22	42	-38
Cc1cc(Nc2ccccc2)nc(-c2ccccc2O)n1	80*	-31	6	-18	-47	-9
O=C(CCc1nc(-c2ccccc2Cl)no1)Nc1cccnc1	-5	-1	-4	-10	-24	2
COc1cc(C2C(C(C)=O)=C(O)C(=O)N2Cc2ccccc2)ccc1O (centres undefined)	-2	-10	1	-5	-5	14
CCCCN1C(=O)/C(=C2\SC(N3CCCCC3)=NC2=O)c2ccccc21	42	-52	80*	-11	-6	-83
Cc1cc(Nc2ccccc2Cl)nc(-c2ccccc2O)n1	51	-12	14	12	3	18
COc1cccc(-c2sc3ccc(OC)cc3c2-c2cc(F)cc(OC)c2)c1	25	-2	-4	10	17	16
Cc1snc(S(=O)(=O)/C(C#N)=N/Nc2cccc(C(F)(F)F)c2)c1C#N	88*	8	2	17	4	14
CN(CC(=O)Nc1n[nH]c(=S)s1)S(=O)(=O)c1cccc2cccnc12	-11	17	1	-14	7	11
SMILES	CSC inhib	Jurkat NFkB inh	Beta apoptosis	Mdm2 MdmX PPI	Gli-Sufu antag	697 NFkB inh
Cc1ccc(NC(=O)c2ccccc2)cc1	14	-89	6	-64	-101	-130
O=C(c1ccco1)c1coc2c1cc(O)c1ccccc12	52	-9	100*	-17	-2	-3
O=C(c1ccc2ccccc2c1)C1CCCN(S(=O)(=O)c2cccnc2)C1 (centres undefined)	-8	4	6	29	2	-3
O=C(Nc1ccccc1)c1nnsc1S(=O)c1ccc(Cl)cc1 (centres undefined)	106*	-46	8	50	0	-80
COCCCNC(=O)C[C@H]1C[C@H](C(=O)N(C(C)C)C(C)C)[C@@]2(C)c3[nH]c4cc(-c5ccco5)ccc4c3CCN2C1=O	/	/	/	17	3	12
CN(C)CCNCCCNc1c2ccccc2nc2cccc([N+](=O)[O-])c12	/	/	/	/	62*	/
CC(C)N1C(=O)/C(=C\c2nc3ccccc3c(=O)n2-c2ccccc2)c2ccccc21	75*	/	4	/	9	/
CCN(Cc1ccccc1)C(=O)c1cc(-c2ccc(OC)c(OC)c2)nc2ccccc12	20	4	9	33	12	2
Cc1ccc(F)c(NC(=O)/C(C#N)=C(\O)c2ccc(C(C)(C)C)cc2)c1	79*	-1	-2	-17	18	-39
CCOc1cc(C)c(S(=O)(=O)Nc2ccc3cn[nH]c3c2)cc1C	-11	16	89*	31	43	-6
CCCCCCCCCCCCN1[C@@H](CC(C)=O)c2cc(F)ccc2S1(=O)=O	80*	-5	6	12	12	-2
O=C(N/N=C/c1cccc(O)c1)c1cc(-c2ccc3c(c2)OCO3)n[nH]1	76*	-1	22	15	-7	-34
COc1ccc(-c2cc(-c3ccccc3)c(C#N)c(SCC(=O)O)n2)cc1	16	-24	0	1	10	-19
Cc1cc2nc(CSc3ccccc3)cc(=O)n2[nH]1	25	-17	/	27	2	2
CC(=O)Nc1ccc(S(=O)(=O)N2CCN(C(=O)c3ncoc3-c3ccc(F)cc3)CC2)cc1	-11	3	/	16	-14	20
CCCOc1ccc(CSc2nc3ccccc3[nH]2)cc1	24	-23	112*	-184	24	-77
O=C(O)CN1C(=O)/C(=C\c2cc(Br)ccc2OCc2ccc(Cl)cc2)SC1=S	98*	/	-5	/	6	/
CC(=O)Nc1nc(-c2ccc([N+](=O)[O-])cc2)cs1	-9	-22	-2	8	-29	-33
Cc1ccc(C(=O)Cn2nnc3c(sc4nc5c(c(-c6ccccc6)c43)CCC5)c2=O)cc1	86*	-6	1	-6	3	-37
Cc1ccc(C(=O)Nc2ncc([N+](=O)[O-])s2)cc1	37	/	68	/	60*	/
O=C(CCOc1ccccc1)N1CCN(c2ccc(O)cc2)CC1	82*	-11	-2	12	33	-7
COc1ccccc1-c1noc2ncnc(Nc3cccc(C)c3C)c12	12	9	/	2	0	-4
CCOc1ccccc1N(C(=O)Nc1ccc(Cl)cc1)C1=NCCS1	84*	6	3	-9	-4	21
CC(C)(Sc1ccc(CCN(CCCCC2CCCCC2)C(=O)NC2CCCCC2)cc1)C(=O)O	99*	1	-1	21	-6	12
